Test results reported in PubChem BioAssay (NCI).
Compounds without any hit were thinned out: in the full panel of roughly 83,000, 20% have a hit.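 Each cell line was grown in a 96-well plate and treated with one concentration of compound for 48 hours. Values below 10 were considered active.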 Active and inactive are the calls of the source.

tested on: A549/ATCC NSCLC; assay: NCI-60 one-dose screen, 48 h (100 = growth as untreated, 0 = no growth, -100 = all killed); conditions: 10 µM unless noted
Experimental: Growth inhibition of the A549/ATCC human Non-Small Cell Lung tumor cell line is measured as a screen for anti-cancer activity. Cells are grown in 96 well plates and exposed to the test compound for 48 hours. Compounds are tested at a single concentration, which is 10^-5 M for most compounds. The reported endpoint is percent growth (GI% or GIPRCNT), where numbers from 0 - 100% represent growth inhibition, and numbers from -100% - 0 represent cell death. For example, a value of 40 represents 60% growth inhibition. A value of 0 means no net growth occurred over the course of the experiment. A value of -40 indicates 40% of cells at the beginning of the experiment died by the end of the experiment. A value of -100 means all cells are dead at the end of the experiment.
NCI-60 Human Tumor Cell Lines Screen was performed using the standard one-dose NCI protocol, which is described in more detail at https://dtp.cancer.gov/discovery_development/nci-60/default.htm.
Compounds with GIPRCNT values below 10 were considered active. Activity score was based on GIPRCNT using the following formula: […]
Score is 0 for GIPRCNT values of 100 or above, 50 for GIPRCNT values of 0, and 100 for GIPRCNT values of -100.

| Structure (SMILES) | growth |
| --- | --- |
| CC[C@@](C)(NC(=O)[C@H](C)NC(=O)CCNC(=O)C(C)(C)NC(=O)[C@H](C)NC(=O)[C@@H]1CCCN1C(=O)[C@@](C)(CC)NC(=O)[C@H](Cc1ccccc1)NC(=O)C1CCCN1C(=O)C(C)(C)NC(=O)C1CCCN1C(=O)C(C)(C)NC(C)=O)C(=O)NCCC(=O)N[C@@H](CC(C)C)C(=O)NC(C)(C)C(=O)NCCC(=O)N[C@@H](CC(C)C)C(=O)NC(C)(C)C(=O)NC(C)(C)C(=O)N[C@@H](CC(C)C)C(=O)NCCC(=O)NCO (stereo not given in full) | -81.3% (active) |
| O=C(Nc1cccc2cccnc12)c1cc(C(=O)c2ccc(Cl)cc2)n2ccc(-c3ccncc3)cc12 | 99.1% (inactive) |
| CN(Cc1cccc(C(F)(F)F)c1)C(=O)[C@@H](CC(=O)N1CCC(N2CCCCC2)CC1)N1C(=O)[C@@H](N2C(=O)OC[C@@H]2c2ccccc2)[C@H]1/C=C/c1ccccc1 | 80.6% (inactive) |
| CCCCCC1CCCCN1C(=O)OCCCC (stereo not given) | 114% (inactive) |
| c1cc2ccc1CNCCN1CCNCc3ccc(cc3)Oc3ccc(cc3)CNCCN(CCNCc3ccc(cc3)O2)CCNCc2ccc(cc2)Oc2ccc(cc2)CNCC1 | -79.1% (active) |
| O=C(Nc1cc(-c2cccnc2)nc(NCCCN2CCOCC2)n1)c1cc(Br)cc(C(F)(F)F)c1 | 67.9% (inactive) |
| CCC(Br)(CC)C(=O)c1ccc(OCC(=O)O)c(Cl)c1Cl | 91.5% (inactive) |
| CCOc1cc(NC(=O)c2ccccc2)c(OCC)cc1N | 115% (inactive) |
| CC1Cc2c(ncnc2-n2cnc3ccccc32)N(C)c2ccccc21 (stereo not given) | 39.3% (inactive) |
| Cc1nc(-c2ccccc2)sc1CC#N | 100% (inactive) |
| Cc1cc(C)c(S(=O)(=O)/N=c2/n(-c3ccccc3)nc3n2CCN3C2=NCCN2)c(C)c1 | 79.9% (inactive) |
| C#C[C@]1(O)CC[C@H]2[C@@H]3CC=C4c5nc(Nc6ccc(OC)cc6OC)sc5CC[C@]4(C)[C@H]3CC[C@@]21C | 9.68% (active) |
| O=C(NCCO)c1cccnc1 | 88.5% (inactive) |
| COc1ccc(C(=O)CCC(=O)O)cc1 | 93.2% (inactive) |
| CO[C@H]1CC[C@@]2(C)C(=CC[C@H]3[C@@H]4C[C@H](O)C[C@@]4(C)CC[C@@H]32)C1 | 81.9% (inactive) |
| COc1cc(NCc2cn(-c3ccc(C(=O)O)cc3)nc2-c2ccc(C(=O)O)cc2)cc(OC)c1OC | 102% (inactive) |
| COc1cc(NN=C(c2ccc(O)cc2)c2ccc(O)cc2)c([N+](=O)[O-])cc1[N+](=O)[O-] | -5.34% (active) |
| CCCCOC(=O)c1c(C)[nH]c(/C=C2\N=C(c3ccc[nH]3)C=C2OC)c1C | -9.07% (active) |
| CC(C)c1ccc(/C=N/N=C(N)N)cc1 | 88.8% (inactive) |
| Nn1c(Nc2ccc(S(=O)(=O)Nc3ncccn3)cc2)nnc(/C=C/c2c(O)ccc3ccccc23)c1=O | 89.5% (inactive) |

| Structure (SMILES) | growth |
| --- | --- |
| O=C(CSc1nc2ccc([N+](=O)[O-])cc2[nH]1)Nc1cccc(Cl)c1 | 28.9% (inactive) |
| CCCCN(CC)CC(CC)Nc1cc(OC)cc2cccnc12 (stereo not given) | 96.3% (inactive) |
| O=C(N[C@@H]1CCCc2ccccc21)[C@H](CCC(=O)N1CCN(C2CCCCC2)CC1)N1C(=O)[C@@H](N2C(=O)OC[C@@H]2c2ccccc2)[C@H]1/C=C/c1ccccc1 | 28% (inactive) |
| O=C1COCCN1c1ccc(NCc2cn(Cc3ccc(F)cc3)c3ccccc23)cc1 | 48.4% (inactive) |
| CCN(CC)CCSC(=O)C(O)(c1ccccc1)C1CCCC1 (stereo not given) | 85.2% (inactive) |
| C=C(C)[C@@H]1CC[C@]2(C(=O)N3CCN(C)CC3)CC[C@]3(C)[C@H](CC[C@@H]4[C@@]5(C)C/C(=C/c6ccncc6)[C@H](O)C(C)(C)[C@@H]5CC[C@]43C)[C@@H]12 | 16.2% [100 µM] (inactive) |
| Cc1ccc(Cn2c(O)c(N=NC(=O)c3ccc(S(N)(=O)=O)cc3)c3ccccc32)cc1 | 93.8% (inactive) |
| CC1(C)C(=NO)C(C)(C)C1=NO | 103% (inactive) |
| COc1ccc2nc3cc(Cl)ccc3c(Nc3ccc(O)c(CN4CCCC4)c3)c2c1 | 27.7% (inactive) |
| O=C(Oc1ccc(Cl)cc1[N+](=O)[O-])Oc1ccc(Cl)cc1[N+](=O)[O-] | 99.2% (inactive) |
| CC1(C)OC2[C@@H](CNC(=O)NC(=O)NC(=O)CI)O[C@@H](n3cnc4c(NC(=O)Nc5ccccc5)ncnc43)[C@H]2O1 (stereo not given in full) | 94.9% (inactive) |
| Cc1c(Cn2cc(COc3ccc(Br)cc3)nn2)c(C)c(Cn2cc(COc3ccc(Br)cc3)nn2)c(C)c1Cn1cc(COc2ccc(Br)cc2)nn1 | 83.4% (inactive) |
| C=C(C)[C@@H]1CC[C@]2(C(=O)OC)CC[C@]3(C)[C@H](CC[C@@H]4[C@@]5(C)CC/C(=N\OCCC(=NCCC#N)NOCCC#N)C(C)(C)[C@@H]5CC[C@]43C)[C@@H]12 | 15.8% [100 µM] (inactive) |
| COc1ccc(-c2cc(-c3ccccc3)nc(NCCNc3ccnc4cc(Cl)ccc34)n2)cc1 | -75.5% (active) |
| O=C(N/N=C/c1ccc([N+](=O)[O-])cc1)c1ccc(Br)o1 | 92.7% (inactive) |
| COc1cc(C)cc2oc3oc(=O)c(C(=O)c4cc5cc(Br)ccc5o4)cc3c(=O)c12 | 102% (inactive) |
| CC(=O)Nc1ccc2nc3ccc(NC(C)=O)cc3[n+](-c3ccccc3)c2c1 | 106% (inactive) |
| CSc1nc2c(c(=O)n1C)C1(C(=O)N(Cc3ccccc3)c3ccccc31)c1c(nc(SC)n(C)c1=O)N2 | 68.5% (inactive) |
| CC1(C(=O)O)CCC(N)(C(=O)O)C1(C)C (stereo not given) | 110% (inactive) |
| O=C1CC(c2ccc3c(c2)OCO3)Nc2ccccc21 (stereo not given) | 21.8% (inactive) |
